# PubChem BioAssay (NCATS)
# “And” between values parts separate entries of the source, which are not always exact repeats. Identical values can stand only once. Records with an inconclusive call do not appear. A call without a number means that no potency is given here. The source made the active and inactive calls. Unless noted, the call rests on the fitted dose curve; in most records, active means well fitted curve in the direction sought with a large enough effect; inconclusive means small, poorly fitted or top-dose-only effect, or another doubt; inactive means no such curve, though single readings can be large; an effect the other way counts as inactive or inconclusive.
# Experiments:
# [1] = biological target: Voltage-gated inwardly rectifying potassium channel KCNH2 (Homo sapiens) (UniProt Q12809); experiment: qHTS Assay for Small Molecule Inhibitors of the Human hERG Channel Activity (AID 588834);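 further: lower thallium flux fluorescence means stronger hERG block; nearly all actives have a fitted effect of over 50% in size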; further: potency means the concentration at half of the fitted maximal effect
# Summary of the method: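 Thallium-flux (FluxOR) read-out on FDSS: fluorescence read 10 s before and 2 min after stimulation buffer. hERG-BacMam-transduced U2OS cells, compound exposure about 10 min. AC50 by standard Hill equation.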
# [2] = biological target: Luciferin 4-monooxygenase (Photinus pyralis) (UniProt P08659); experiment: Biochemical firefly luciferase enzyme assay for NPC (AID 624030); further: nearly all actives have a fitted effect of over 70% in size; further: potency means the concentration at half of the fitted maximal effect
# Summary of the method: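 Purified P. pyralis luciferase at 10 nM in 50 mM Tris Acetate (final), luminescence read within 5 minutes of enzyme addition to compounds. Activity normalised to PTC124 versus DMSO; concentration-response curves classed by r2, magnitude and activity.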
# [3] = S16 Schwann cell viability assay (CellTiter-Glo assay) (AID 624031); further: nearly all actives have a fitted effect of over 70% in size; further: potency means the concentration at half of the fitted maximal effect
# Summary of the method: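 CellTiter-Glo ATP luminescence counter-screen in untransfected S16 rat Schwann cells, 24h compound exposure at 37 degree Celsius after overnight seeding (500-750 cells/well); response scaled between cell-free wells and DMSO (0% activity), curves classed by r2 and magnitude.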
# [4] = S16 Schwann cell PMP22 intronic element firefly luciferase assay (AID 624032); further: nearly all actives have a fitted effect of over 30% in size; further: potency means the concentration at half of the fitted maximal effect
# Summary of the method: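 Rat S16 Schwann cells stably carrying firefly luciferase driven by a PMP22 intronic element, in 10% FBS, treated 24 h at 37 C. ONE-Glo luminescence normalized to PTC124 control and DMSO (0%); curves classed by r2, magnitude and activity.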
# [5] = S16 Schwann cell PMP22 intronic element beta-lactamase assay (AID 624044; calls by dose curve; further: nearly all actives have a fitted effect of over 15% in size; further: potency means the concentration at half of the fitted maximal effect)
# Summary of the method: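 Beta-lactamase reporter under a PMP22 intronic regulatory element in stable S16 rat Schwann cells; 24 h compound exposure. 460 nm blue signal normalized between DMSO (0%) and potassium clavulanate, with 535 nm FRET tracking viability; curves classed by r2 and response.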
# [6] = qHTS of Trypanosoma Brucei Inhibitors: LOPAC Validation (AID 624147)
# Summary of the method: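 T. brucei PYK with substrate was exposed to pin-transferred compounds across a concentration series, then started with 130 uM ADP (final). After 45 min at room temperature, Kinase-Glo Plus luminescence was read, normalized and curve-fitted.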
# [7] = biological target: Glucagon-like peptide 1 receptor (Homo sapiens) (UniProt P43220); experiment: qHTS of GLP-1 Receptor Agonists: LOPAC Validation (AID 624148);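 further: higher luminescence signal means agonism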
# Summary of the method: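 HEK293 cells stably co-expressing GLP-1R and a cAMP-responsive luciferase reporter, plated 12 hours before compound, then incubated 4-6 hr at 37 deg C. Luminescence read 12 min after detection reagent.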
# [8] = qHTS of Nrf2 Activators: LOPAC Validation (AID 624149)
# Summary of the method: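 Cells (AREc32_Fluc) are plated at 1000 per well in OPTI-MEM containing 5% FBS and left overnight. Compounds are pinned in and incubated 24 hr at 37 deg C, and firefly luciferase is detected with Steady-Glo.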
# [9] = HTS Assay for Allosteric Antagonists of the Human D2 Dopamine Receptor: Hit Validation in HTRF (AID 624455);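 further: stable D1 dopamine receptor cell line scored for blocking the D1 response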
# Summary of the method: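 Inhibition of the D1-mediated response is measured by HTRF in cells that stably express the D1 dopamine receptor. Compounds reaching this step are hits from calcium-flux antagonism testing at EC80 dopamine in inducible Hek293 Trex D2 cells.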
# [10] = biological target: Thyroid hormone receptor beta (Homo sapiens) (UniProt P10828); experiment: qHTS assay for small molecule antagonists of thyroid hormone receptor beta signaling (AID 588547; active means well fitted inhibition curve with a large enough effect in the signal ratio, with a control signal flat, not every such curve was filed as active; the % refers to the signal ratio;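 further: cells stimulated with 0.4 nM T3 agonist during compound exposure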); conditions: TR-UAS-bla HEK293, beta-lactamase ratio, antagonist mode, 18 h
# Summary of the method: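 TR-UAS-bla GripTite HEK293 cells in 2% charcoal/dextran FBS medium; compounds 0.59 nM to 92 uM with T3 at 0.4nM final, 18 h at 37 C. Beta-lactamase read by CCF4 fluorescence (460/530 nm); Hill fits gave IC50 and efficacy.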
# [11] = biological target: Glutaminase kidney isoform, mitochondrial (Homo sapiens) (UniProt O94925); experiment: qHTS for Inhibitors of Glutaminase (GLS): LOPAC Validation (AID 624146); further: nearly all actives have a fitted effect of over 60% in size; further: potency means the concentration at half of the fitted maximal effect
# Summary of the method: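 Two-point fluorescence kinetic (t0, 30 min RT) for hKGA; glutamate detected via glutamate oxidase–HRP–Amplex Red. Substrate: 1 mM L-glutamine solution; buffer 45 mM KH2PO4, pH 8.2.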
# [12] = Cytotoxicity counterscreen for NFkB agonists and antagonists (AID 624476);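 further: cells exposed to compound for 48 hours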
# [13] = qHTS Assay for Identification of Small Molecule Agonists for NFkB Signaling Pathway. (AID 624478);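 further: compounds tested together with TNF alpha at its EC50 of 10 pM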
# Summary of the method: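 Activators were sought in reporter cells stimulated at the TNF alpha EC50 (10 pM final). Compound and cytokine were co-incubated 5 hours at 37 C before beta-lactamase substrate detection by dual-emission fluorescence.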
# [14] = Cell Proliferation Assay against the TMD8 Cell Line (AID 651645); conditions: TMD8 DLBCL cell line proliferation/viability; at 46.1 µM (top of the series) unless noted;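 further: cells exposed to compound for 48 h before reading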
# Summary of the method: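 Luminescent ATP read-out (CellTiter-Glo, 15 min RT) after 48 h compound exposure of log-growing TMD8 cells at 37C; percent activity scaled between DMSO as 100% and 9.2 uM bortezomib final as 0%.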
# [15] = Cell Proliferation Assay against the HBL1 Cell Line (AID 651646); conditions: HBL1 DLBCL cells; at 46.1 µM (top of the series) unless noted;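 further: cells exposed to compound for 48 h before reading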
# Summary of the method: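 HBL1, 500 cells/well, RPMI no phenol red + 5% FBS; cpd pinned, 48 h 37C/5% CO2; CellTiter-Glo, 15 min RT, luminescence. % activity: DMSO = 100%, bortezomib 9.2 uM final = 0%.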
# Sequence of Voltage-gated inwardly rectifying potassium channel KCNH2 (Homo sapiens) (Q12809 whole entry, looked up): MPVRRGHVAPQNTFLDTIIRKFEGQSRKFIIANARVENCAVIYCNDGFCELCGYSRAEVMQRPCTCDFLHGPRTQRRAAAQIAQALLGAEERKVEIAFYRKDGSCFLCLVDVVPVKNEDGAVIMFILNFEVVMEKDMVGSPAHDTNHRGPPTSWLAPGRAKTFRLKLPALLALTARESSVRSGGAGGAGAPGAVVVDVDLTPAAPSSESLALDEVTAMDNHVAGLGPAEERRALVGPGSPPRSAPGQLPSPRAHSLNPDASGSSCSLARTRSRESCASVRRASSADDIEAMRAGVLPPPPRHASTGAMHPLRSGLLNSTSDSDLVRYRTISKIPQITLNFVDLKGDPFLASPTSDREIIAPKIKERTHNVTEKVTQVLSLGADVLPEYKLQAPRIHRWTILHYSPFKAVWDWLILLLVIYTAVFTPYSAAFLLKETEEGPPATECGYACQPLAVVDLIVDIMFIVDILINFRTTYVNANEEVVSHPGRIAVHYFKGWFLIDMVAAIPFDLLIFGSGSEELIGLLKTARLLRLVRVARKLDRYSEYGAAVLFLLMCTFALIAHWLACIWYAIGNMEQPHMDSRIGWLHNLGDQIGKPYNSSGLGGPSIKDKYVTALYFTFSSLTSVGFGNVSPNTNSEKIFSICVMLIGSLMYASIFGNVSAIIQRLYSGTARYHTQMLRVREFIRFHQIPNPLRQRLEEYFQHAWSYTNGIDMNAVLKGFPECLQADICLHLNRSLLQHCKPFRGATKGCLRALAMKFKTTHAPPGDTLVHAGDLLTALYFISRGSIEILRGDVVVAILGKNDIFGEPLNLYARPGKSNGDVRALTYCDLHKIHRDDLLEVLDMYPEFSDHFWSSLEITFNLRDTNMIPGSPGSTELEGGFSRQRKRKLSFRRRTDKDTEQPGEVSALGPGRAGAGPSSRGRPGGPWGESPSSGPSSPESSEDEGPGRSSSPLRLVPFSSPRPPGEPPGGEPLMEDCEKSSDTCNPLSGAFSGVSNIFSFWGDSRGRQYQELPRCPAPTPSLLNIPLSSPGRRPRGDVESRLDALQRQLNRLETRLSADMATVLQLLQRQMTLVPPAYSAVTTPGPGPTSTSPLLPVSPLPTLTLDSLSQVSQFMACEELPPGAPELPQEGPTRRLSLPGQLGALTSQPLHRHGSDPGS
# Sequence of Glucagon-like peptide 1 receptor (Homo sapiens) (P43220 whole entry, looked up): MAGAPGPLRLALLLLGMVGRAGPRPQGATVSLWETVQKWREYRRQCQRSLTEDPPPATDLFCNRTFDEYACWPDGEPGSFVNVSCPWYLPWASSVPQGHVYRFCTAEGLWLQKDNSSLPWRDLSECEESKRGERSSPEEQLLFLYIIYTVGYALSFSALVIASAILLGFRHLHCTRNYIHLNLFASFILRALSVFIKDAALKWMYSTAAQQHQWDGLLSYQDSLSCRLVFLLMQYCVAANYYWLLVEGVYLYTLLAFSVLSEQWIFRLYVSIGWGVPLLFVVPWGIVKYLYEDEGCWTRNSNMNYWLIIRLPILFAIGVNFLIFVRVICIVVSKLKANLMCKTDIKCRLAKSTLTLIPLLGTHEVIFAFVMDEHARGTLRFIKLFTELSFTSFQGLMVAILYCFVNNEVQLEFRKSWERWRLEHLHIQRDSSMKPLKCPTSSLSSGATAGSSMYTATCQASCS
# Sequence of Luciferin 4-monooxygenase (Photinus pyralis) (P08659 whole entry, looked up): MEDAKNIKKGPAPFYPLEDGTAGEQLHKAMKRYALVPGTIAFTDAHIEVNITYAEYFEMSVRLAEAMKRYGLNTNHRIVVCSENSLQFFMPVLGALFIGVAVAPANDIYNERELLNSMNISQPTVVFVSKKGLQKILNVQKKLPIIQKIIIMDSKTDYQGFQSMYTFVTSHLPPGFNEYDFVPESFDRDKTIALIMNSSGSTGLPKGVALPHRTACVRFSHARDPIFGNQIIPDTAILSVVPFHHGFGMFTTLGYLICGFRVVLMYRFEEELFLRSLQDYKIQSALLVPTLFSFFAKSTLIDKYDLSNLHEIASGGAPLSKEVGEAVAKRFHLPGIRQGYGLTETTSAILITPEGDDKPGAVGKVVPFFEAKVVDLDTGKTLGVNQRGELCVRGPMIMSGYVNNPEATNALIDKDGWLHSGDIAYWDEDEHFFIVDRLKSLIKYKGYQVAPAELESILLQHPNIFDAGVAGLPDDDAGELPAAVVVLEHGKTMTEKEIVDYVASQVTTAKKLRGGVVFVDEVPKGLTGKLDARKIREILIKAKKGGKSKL
# Sequence of Glutaminase kidney isoform, mitochondrial (Homo sapiens) (O94925 whole entry, looked up, canonical isoform): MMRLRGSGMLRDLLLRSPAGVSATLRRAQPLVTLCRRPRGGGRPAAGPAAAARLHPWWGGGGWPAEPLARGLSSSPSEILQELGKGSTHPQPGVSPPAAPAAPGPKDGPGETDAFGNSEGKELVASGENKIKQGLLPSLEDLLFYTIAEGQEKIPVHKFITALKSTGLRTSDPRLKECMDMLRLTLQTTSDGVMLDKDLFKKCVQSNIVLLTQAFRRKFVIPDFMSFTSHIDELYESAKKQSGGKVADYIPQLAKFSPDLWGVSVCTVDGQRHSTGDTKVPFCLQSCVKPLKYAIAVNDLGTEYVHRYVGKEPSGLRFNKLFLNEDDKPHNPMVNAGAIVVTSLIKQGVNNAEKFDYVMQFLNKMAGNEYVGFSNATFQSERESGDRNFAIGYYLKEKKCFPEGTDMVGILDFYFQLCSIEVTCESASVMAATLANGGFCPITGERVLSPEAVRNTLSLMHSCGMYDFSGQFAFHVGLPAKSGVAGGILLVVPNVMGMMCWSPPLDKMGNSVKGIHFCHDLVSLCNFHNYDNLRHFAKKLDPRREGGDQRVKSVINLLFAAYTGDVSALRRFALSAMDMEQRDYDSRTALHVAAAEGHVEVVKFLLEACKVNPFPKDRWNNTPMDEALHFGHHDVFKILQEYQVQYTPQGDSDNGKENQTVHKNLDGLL
# Sequence of Thyroid hormone receptor beta (Homo sapiens) (P10828 whole entry, looked up): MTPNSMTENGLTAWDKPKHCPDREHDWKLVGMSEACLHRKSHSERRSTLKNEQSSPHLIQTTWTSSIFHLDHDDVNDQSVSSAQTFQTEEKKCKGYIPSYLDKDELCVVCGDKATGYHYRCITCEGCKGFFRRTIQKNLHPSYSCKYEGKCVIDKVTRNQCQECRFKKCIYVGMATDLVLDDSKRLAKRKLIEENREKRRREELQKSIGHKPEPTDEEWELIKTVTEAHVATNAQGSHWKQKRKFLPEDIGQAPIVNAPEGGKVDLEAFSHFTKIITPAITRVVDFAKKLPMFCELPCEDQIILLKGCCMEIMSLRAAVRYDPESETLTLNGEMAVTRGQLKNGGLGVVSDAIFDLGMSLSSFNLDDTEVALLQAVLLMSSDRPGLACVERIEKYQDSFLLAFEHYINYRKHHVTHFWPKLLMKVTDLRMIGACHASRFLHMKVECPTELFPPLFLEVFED
smiles,measurement,setting,value
NC(=O)CN1CC(O)CC1=O (stereo not given),Potency,[1],inactive
same,Potency,[2],inactive
same,Potency,[3],inactive
same,Potency,[4],inactive
same,Potency,[5],inactive
same,outcome,[6],inactive
same,outcome,[7],inactive
same,outcome,[8],inactive
same,Potency,[9],inactive
C[C@]12CCC(=O)C(O)=C1CC[C@@H]1[C@H]3CCC(=O)[C@@]3(C)CC[C@@H]12,Potency,[1],inactive
same,Potency,[5],inactive
CC(C)(c1ccc(O)cc1)c1ccc(O)cc1,activity change % (negative = inhibition),[10],-3.91% (inactive)
same,Potency,[1],inactive
COc1cc(C(O)CN)ccc1O (stereo not given),Potency,[1],inactive
same,Potency,[11],2.24 µM (active)
same,outcome,[6],inactive
same,outcome,[7],inactive
same,outcome,[8],inactive
same,Potency,[9],inactive
NCc1cc(=O)[nH]o1,Potency,[1],inactive
same,Potency,[11],inactive
same,outcome,[6],inactive
same,outcome,[7],inactive
same,outcome,[8],inactive
same,Potency,[9],inactive
COC(=O)c1cncn1C(C)c1ccccc1 (stereo not given),Potency,[1],inactive
same,Potency,[3],inactive
same,Potency,[4],inactive
same,Potency,[5],inactive
CCCN1CCC[C@H](c2cccc(O)c2)C1,Potency,[1],inactive
same,Potency,[3],inactive
same,Potency,[4],inactive
same,Potency,[5],inactive
same,outcome,[6],inactive
same,outcome,[7],inactive
same,outcome,[8],inactive
Nc1ccc(N=Nc2ccccc2)cc1,activity change % (negative = inhibition),[10],-2.63% (inactive)
Cn1cnc(CCN)c1,Potency,[1],inactive
same,Potency,[11],inactive
same,outcome,[6],inactive
same,outcome,[7],inactive
same,outcome,[8],inactive
same,Potency,[9],inactive
CC[N+]1(CCOC(=O)C(O)(c2ccccc2)c2ccccc2)CCCCC1,Potency,[1],inactive
same,Potency,[3],inactive
same,Potency,[5],inactive
CCCCc1ccc(C(=O)O)nc1,Potency,[1],inactive
same,Potency,[3],inactive
same,Potency,[4],inactive
same,outcome,[6],inactive
same,outcome,[7],inactive
same,outcome,[8],inactive
same,Potency,[9],inactive
CC(=O)[O][Hg][c]1ccccc1,Potency,[1],14.1 µM (active) and 25.1 µM (active)
same,Potency,[3],0.907 µM (active)
same,Potency,[4],1.14 µM (active)
same,Potency,[5],14.1 µM (active)
Cc1nc(-c2ccc(-c3ccc(C(=O)N4CCc5cc6c(cc54)C4(CCN(C)CC4)CO6)cc3)c(C)c2)no1,Potency,[1],7.94 µM (active)
same,Potency,[12],inactive
same,outcome,[13],inactive
same,viability (% of control),[14],2.26%
same,"viability, percent of control",[15],1.18%
Cc1c(C(=O)c2cccc3ccccc23)c2cccc3c2n1[C@H](CN1CCOCC1)CO3,Potency,[1],6.31 µM (active)
same,outcome,[6],inactive
same,outcome,[7],inactive
same,outcome,[8],inactive
same,Potency,[9],inactive
CC(O)CN1CCN(CC(=O)[O-])CCN(CC(=O)[O-])CCN(CC(=O)[O-])CC1.[Gd+3] (stereo not given),Potency,[2],inactive
S=C(SSC(=S)N1CCCCC1)N1CCCCC1,Potency,[2],8.09 µM (active)
CC(C)NCC(O)c1ccc([N+](=O)[O-])cc1 (stereo not given),Potency,[2],inactive
CC(=O)NCCc1c[nH]c2ccccc12,Potency,[1],inactive
same,outcome,[6],inactive
same,outcome,[7],inactive
same,outcome,[8],inactive
same,Potency,[9],inactive
Cc1nccc2c1[nH]c1ccccc12,Potency,[1],inactive
same,outcome,[6],inactive
same,outcome,[7],inactive
same,outcome,[8],inactive
same,Potency,[9],inactive
NC(N)=NOCCC(N)C(=O)O (stereo not given),Potency,[1],inactive
same,outcome,[6],inactive
same,outcome,[7],inactive
same,outcome,[8],inactive
same,Potency,[9],inactive
CNCCc1c[nH]c2ccc(O)cc12,Potency,[1],inactive
same,outcome,[6],inactive
same,outcome,[7],inactive
same,outcome,[8],inactive
same,Potency,[9],inactive
CCCN(CCC)[C@@H]1CCc2ccc(O)cc2C1,Potency,[1],2.51 µM (active)
same,outcome,[6],inactive
same,outcome,[7],inactive
same,outcome,[8],inactive
CC[C@@]1(O)C(=O)OCc2c1cc1n(c2=O)Cc2cc3ccccc3nc2-1,Potency,[1],inactive
same,outcome,[6],inactive
same,outcome,[7],inactive
same,outcome,[8],inactive
same,Potency,[9],inactive
O=C1CCCN1CC#CCN1CCCC1,Potency,[1],inactive
same,outcome,[6],inactive
same,outcome,[7],inactive
same,outcome,[8],inactive
same,Potency,[9],inactive
O=C(O)Cc1cnc[nH]1,Potency,[1],inactive
same,outcome,[6],inactive
same,outcome,[7],inactive
same,outcome,[8],inactive
same,Potency,[9],inactive
c1ccc2sc(C3(N4CCCCC4)CCCCC3)cc2c1,Potency,[1],2.82 µM (active)
same,outcome,[6],inactive
same,outcome,[7],inactive
same,outcome,[8],inactive
same,Potency,[9],inactive
C[C@@H](N)Cc1cnc[nH]1,Potency,[1],inactive
same,outcome,[6],inactive
same,outcome,[7],inactive
same,outcome,[8],inactive
same,Potency,[9],inactive
NCCc1c[nH]c2ccc(O)cc12,Potency,[1],inactive
same,outcome,[6],inactive
same,outcome,[7],inactive
same,outcome,[8],inactive
same,Potency,[9],inactive
CCC1(CCC(C)C)C(=O)NC(=O)NC1=O,Potency,[2],inactive
